The nature of test [1]: resazurin metabolic signal in HepG2 cells – cell-based, resazurin fluorescence, 24 h, PK04 Diversity Set, profiling panel (AID 1172). Note: test concentration not given here. Conditions: HepG2 viability, higher = more signal. Background: Resazurin is reduced to fluorescent resorufin, in cell work by metabolically active cells.
Test [2] in a line: budding yeast growth changes without added modifier – OD600, strain BY4716, 24 h, basal condition, primary screen (AID 1173). The conditions noted are these: S. cerevisiae BY4716 growth, OD600, 24 h; higher = more signal, called active from +8 up or from −8 down.
The nature of test [3]: viability profiling in MM1S myeloma cells – cell-based, resazurin fluorescence, basal, 24 h, PK04 Diversity Set, profiling panel (AID 1174).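 Note: MM1S multiple myeloma cell line; test concentration not given here.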 The conditions noted are these: higher = more signal, called active from +8 up or from −8 down.
The target in test [4] is Dihydroorotate dehydrogenase (quinone), mitochondrial (Plasmodium falciparum (isolate 3D7)) (UniProt Q08210). The test can be described thus: inhibition of P. falciparum DHODH – biochemical, C-terminal His tag, absorbance 600 nm, primary screen (AID 1175).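 Note: recombinant parasite enzyme with a five histidine tag at its C terminus; test concentration not given here.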 The conditions noted are these: PfDHODH enzyme, DCIP absorbance 600 nm; higher = more signal, called active from +8 up or from −8 down.
Chain of Dihydroorotate dehydrogenase (quinone), mitochondrial (Plasmodium falciparum (isolate 3D7)) (Q08210 whole entry, looked up): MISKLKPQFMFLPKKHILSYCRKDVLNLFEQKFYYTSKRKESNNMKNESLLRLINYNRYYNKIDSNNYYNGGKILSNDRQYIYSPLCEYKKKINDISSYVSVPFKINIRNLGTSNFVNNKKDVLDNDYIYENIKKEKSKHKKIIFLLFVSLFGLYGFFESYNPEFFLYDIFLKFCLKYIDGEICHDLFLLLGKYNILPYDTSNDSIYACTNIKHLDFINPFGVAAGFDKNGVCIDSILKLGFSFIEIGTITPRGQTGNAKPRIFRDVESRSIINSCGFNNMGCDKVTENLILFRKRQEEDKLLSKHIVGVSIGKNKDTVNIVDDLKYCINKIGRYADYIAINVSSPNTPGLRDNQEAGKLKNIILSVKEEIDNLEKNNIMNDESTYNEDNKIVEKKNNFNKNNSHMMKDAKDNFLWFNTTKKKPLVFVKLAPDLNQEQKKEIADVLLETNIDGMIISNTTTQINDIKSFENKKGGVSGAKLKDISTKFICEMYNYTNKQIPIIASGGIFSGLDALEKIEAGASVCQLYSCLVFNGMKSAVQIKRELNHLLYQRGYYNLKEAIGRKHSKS

A short description of test [5]: inhibition of PAO1 biofilm formation – strain PAO1, LB-PBS medium, absorbance 600 nm, primary screen (AID 1176). Note: test concentration not given here. The conditions noted are these: P. aeruginosa PAO1 growth/biofilm, A600, 12 h; higher = more signal.
Test [6] in a line: growth modulation of vineyard yeast isolate – strain RM11-1a, OD600, basal, 24 h, primary screen (AID 1177).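 Note: cultures grown under basal conditions with no added stressor; test concentration not given here.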 The conditions noted are these: S. cerevisiae RM11-1a growth, OD600, 24 h; higher = more signal, called active from +8 up or from −8 down.
Test [7] in a line: growth of efflux-deficient E. coli DRC39 – strain DRC39, OD650, 24 h, E. coli filamentation inducers, primary screen (AID 1178).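 Note: growth measured as culture turbidity by optical density at 650 nm; test concentration not given here.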 The conditions noted are these: E. coli DRC39 acrAB, higher = more signal, called active from +8 up or from −8 down.
The nature of test [8]: growth of efflux-deficient E. coli DRC39 – strain DRC39, OD650, 48 h, E. coli filamentation inducers, primary screen (AID 1179).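 Note: screen aims at cell division blockers that make cells filament.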 Conditions: E. coli DRC39 delta-acrAB growth, higher = more signal, called active from +8 up or from −8 down.
The nature of test [9]: viability profiling in RPMI8226 myeloma cells – cell-based, resazurin fluorescence, basal, 24 h, PK04 Diversity Set, profiling panel (AID 1180).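 Note: RPMI8826 multiple myeloma cell line at 5000 cells per well; test concentration not given here.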 The conditions noted are these: higher = more signal.
Test [10] addresses E3 ubiquitin-protein ligase XIAP (Homo sapiens) (UniProt P98170). In words: small molecules binding XIAP protein – biophysical, small-molecule microarray, fluorescence 635 nm, primary screen (AID 1181).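 Note: score merges 667 nm emission and signal to noise over triplicate slides.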 Conditions: higher = more signal.

Active and inactive are the calls of the source. Unless noted, the rule behind the calls is not given here.

Chain of E3 ubiquitin-protein ligase XIAP (Homo sapiens) (P98170 whole entry, looked up): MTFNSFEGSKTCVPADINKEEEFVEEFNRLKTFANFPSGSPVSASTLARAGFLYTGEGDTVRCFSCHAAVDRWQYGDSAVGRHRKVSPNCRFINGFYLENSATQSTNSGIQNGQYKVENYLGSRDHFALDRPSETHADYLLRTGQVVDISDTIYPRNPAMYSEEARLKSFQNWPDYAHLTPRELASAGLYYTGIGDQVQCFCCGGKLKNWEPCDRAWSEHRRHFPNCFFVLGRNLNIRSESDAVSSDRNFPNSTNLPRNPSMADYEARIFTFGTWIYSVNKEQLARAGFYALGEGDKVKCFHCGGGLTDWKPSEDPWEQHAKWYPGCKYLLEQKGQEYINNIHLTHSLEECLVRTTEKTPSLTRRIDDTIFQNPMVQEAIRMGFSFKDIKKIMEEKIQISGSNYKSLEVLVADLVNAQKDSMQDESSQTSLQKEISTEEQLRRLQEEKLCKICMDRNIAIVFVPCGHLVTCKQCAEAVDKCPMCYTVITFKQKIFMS

In the case of `COC(=O)[C@H](C)NC(=O)CCC1CC(OC(=O)NCc2cccc3ccccc23)CC2(CCCC(COC(=O)NCCCN3CCCC3=O)O2)O1` (stereo not given in full), the z-score in test [1] is 0.607; in test [2] it was -0.0554 (inactive); in test [3], 0.478 (inactive); in [5] it was 0.286 (inactive); in test [6], 0.0627 (inactive); in [7], 0.992 (inactive). Moreover, the z-score in [8] was -1.34 (inactive); in test [9], -0.0303. For the same compound, the composite z-score in test [4] was -0.104 (inactive); in [10], -0.273.

In the case of `C#CCCCON=C1C[C@@H](O)[C@@H](O)[C@@H]2[C@@H]3C(=O)N(C4CCCCC4)C(=O)[C@@H]3CC[C@@H]12`, the z-score in [1] was -0.673; in [2], -3.17 (inactive); in test [3], -0.0738 (inactive); in test [5] it was 0.164 (inactive); in test [6], -1.88 (inactive); in test [7] it was 0.587 (inactive). Besides, the values for the z-score in [8] and in test [9] were 0.311 (inactive) and 0.321, respectively. Besides, the composite z-score in [4] was -1.65 (inactive); in [10], -0.392.

As for `COC(=O)[C@H](Cc1ccccc1)NC(=O)[C@@H](C)CO`, the z-score in test [1] was -0.427; in [2], -0.462 (inactive); in test [3], -0.0481 (inactive); in test [5] it was 0.733 (inactive); in [6], 0.0469 (inactive); in [7], -1.48 (inactive). Further, the z-score in test [8] was -0.84 (inactive); in test [9], -0.376. The composite z-score in test [4] is -2.16 (inactive); in [10], 0.0154.

`COC(=O)[C@@H]1CC[C@H](C)[C@@H](c2ccc(C)cc2)N1C(=O)c1ccc(C=NOC[C@@H](O)[C@H]2O[C@@H]3OC(C)(C)O[C@@H]3[C@H]2O)cc1`: the z-score was -0.187 in test [1]; -0.318 (inactive) in test [2]; -1.05 (inactive) in test [3]; 0.642 (inactive) in [5]; -0.168 (inactive) in test [6]; 0.507 (inactive) in test [7]. Also, the z-score in test [8] is 0.577 (inactive); in [9], -0.772. In addition, the values for the composite z-score in test [4] and in [10] were -0.354 (inactive) and -0.173, respectively.

As for `COCCNC(=O)OCC1CCCC2(CC(OC(=O)NCc3cccc4ccccc34)CC(CCC(=O)N[C@@H](C)C(=O)OC)O2)O1` (stereo not given in full), the z-score in [1] was 1.77; in test [2], -0.0524 (inactive); in test [3] it was 0.343 (inactive); in [5], -0.303 (inactive); in test [6] it was 1.36 (inactive); in test [7] it was 0.17 (inactive). The values for the z-score in test [8] and in test [9] were 0.812 (inactive) and 0.79, respectively. For the same compound, the composite z-score is 0.124 (inactive) in test [4] and -0.0999 in test [10].

Take `CCCNC(=O)OC[C@H]1O[C@H](CCON=C[C@@H](C)[C@H](OCc2ccccc2)C(C)C)C=C[C@@H]1Oc1ccc(OC)cc1`: the z-score in test [1] was -0.208; in [2], -0.682 (inactive); in test [3] it was -2.5 (inactive); in test [5] it was -0.242 (inactive); in test [6], -2.27 (inactive); in test [7], 0.0465 (inactive). In addition, the z-score in [8] is 0.428 (inactive); in [9] it was -0.58. For the same compound, the results for the composite z-score in [4] and in test [10] were -1.78 (inactive) and -0.357, respectively.

As to `C[C@H]1C=CCC(=O)OC[C@H](C)C(=O)N2CCC[C@H]2C(=O)OC1`, the z-score in [1] was 0.976; in [2] it was -0.18 (inactive); in [3] it was -0.0106 (inactive); in [5], -0.455 (inactive); in test [6], 0.73 (inactive); in [7], 0.0678 (inactive). In addition, the z-score in test [8] is 0.205 (inactive); in test [9] it was 0.818. Also, the composite z-score in test [4] was -0.441 (inactive); in [10], -0.102.

With `CC(CCN1CCCCc2nc(C)c(C)cc21)=NO[C@@H](C)c1cc(-c2c(C)cc(C)cc2C)no1`, the z-score in test [1] is 1.18; in test [2], -6.11 (inactive); in test [3], 0.862 (inactive); in [5], -0.467 (inactive); in test [6] it was -0.62 (inactive); in test [7], 0.777 (inactive). The figures for the z-score in test [8] and in test [9] were 0.935 (inactive) and 1.51, respectively. In addition, the composite z-score in test [4] was -0.525 (inactive); in [10], 0.626.

Turning to `CC(CCC(=O)OC[C@H]1O[C@H](C#Cc2ccccc2)C=C[C@@H]1Oc1ccc(C)cc1)=NOC(C)CN1CCCCc2nc(C)c(C)cc21` (stereo not given in full), the z-score is 0.172 in test [1]; 0.546 (inactive) in test [2]; -0.0229 (inactive) in [3]; 0.311 (inactive) in test [5]; 0.46 (inactive) in [6]; 0.125 (inactive) in test [7]. In addition, the z-score in [8] was -0.116 (inactive); in test [9], 0.304. For the same compound, the composite z-score was -0.669 (inactive) in [4] and -0.102 in test [10].

On to `CO[C@@H]1C=CCC(=O)N[C@@H](C)C(=O)OC[C@@H](NS(=O)(=O)c2ccc(C)cc2)[C@H](C)C=CCC(=O)OC[C@H]1C`, for which the z-score in test [1] was -0.0689; in test [2], -0.872 (inactive); in test [3] it was -0.0213 (inactive); in test [5], -0.212 (inactive); in [6], -0.876 (inactive); in test [7] it was 0.0721 (inactive). For the same compound, the z-score in test [8] was -0.418 (inactive); in [9], 0.135. In addition, the composite z-score is -0.165 (inactive) in test [4] and 0.201 in test [10].
